The record followed here is PubChem BioAssay (NCI).

Test systems include T-47D breast; BT-549 breast; MDA-MB-435 melanoma; SW-620 colon; MCF7 breast; HCT-116 colon; HCC-2998 colon; KM12 colon.
Common to all, as to experiment: NCI-60 one-dose screen, 48 h (100 = growth as untreated, 0 = no growth, -100 = all killed)
Holding throughout (conditions): 10 µM unless noted

This is part of a sample that, as a whole, favours compounds with a hit. Of some 83,000 tested, about 20% had one in any assay.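 Plates (96-well) were seeded with cells, treated with compound at one concentration, and incubated for 48 hours before percent growth was determined.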 Unmarked numbers belong to inactive results. Calls of active or inactive are those of the source. How the source made its calls: active means growth percent below 10; inactive means the rest.

As for `CCOC(=O)c1sc2nc(-c3cccc(OC)c3)nc(N3CCOCC3)c2c1C`, the growth with T-47D breast is 92.8%; in the test with BT-549 breast, 94.9%; in the test with MDA-MB-435 melanoma it was 96.9%; in the test with SW-620 colon, 110%; in the test with MCF7 breast, 90.4%; in the test with HCT-116 colon, 96.6%. In addition, the values for the growth with HCC-2998 colon and with KM12 colon were 99.6% and 97.5%, respectively.
Consider `O=C1/C(=C/c2ccc(Cl)cc2)SC(=S)N1CCc1ccc(O)cc1`, for which the growth is 54.2% in the test with T-47D breast; 101% in the test on BT-549 breast; 92.9% in the test on MDA-MB-435 melanoma; 101% with SW-620 colon; 114% in the test with MCF7 breast; 102% in the test with HCT-116 colon. Moreover, the growth with HCC-2998 colon is 107%; in the test with KM12 colon it was 93.6%.
On to `CSc1nc(Nc2cccc(NC(=O)CCl)c2)c(C#N)c(-c2cccc([N+](=O)[O-])c2)n1`, for which the growth with T-47D breast is 12.2%; with BT-549 breast it was 14.3%; in the test on MDA-MB-435 melanoma, 45.3%; in the test with SW-620 colon it was 7.84% (active); in the test on MCF7 breast it was 0% (active); with HCT-116 colon, -6.05% (active). In addition, the growth in the test on HCC-2998 colon was 105%; in the test with KM12 colon, 88.5%.
Regarding `Cn1cc(C(=O)c2nc(-c3c[nH]c4ccc(F)cc34)no2)c2cc(F)ccc21`, the growth in the test with T-47D breast was 92.1%; in the test on BT-549 breast, 92.5%; in the test with MDA-MB-435 melanoma it was 64%; with SW-620 colon, 87.9%; in the test on MCF7 breast, 58.1%; with HCT-116 colon, 99.8%. Further, the growth in the test on HCC-2998 colon is 97.4%; with KM12 colon, 79.2%.
With `O=C1c2ccccc2OC=C(c2ccccc2)N1CCCCNc1ccc(S(=O)(=O)Nc2ncccn2)cc1`, the growth in the test on T-47D breast was 88.8%; in the test on BT-549 breast, 100%; in the test with MDA-MB-435 melanoma, 105%; in the test with SW-620 colon, 99.3%; in the test with MCF7 breast, 93.7%; with HCT-116 colon, 96.1%. The growth was 111% in the test with HCC-2998 colon and 97.5% with KM12 colon.
`COc1cc2c(cc1-c1c(C)noc1C)ncc1nc(C3CCC(F)(F)CC3)n([C@H](C)COC(F)F)c12`: the growth is 46% in the test on T-47D breast; 61.9% in the test with BT-549 breast; 36.8% in the test with MDA-MB-435 melanoma; 57.3% in the test on SW-620 colon; 18.7% in the test with MCF7 breast; 33% in the test on HCT-116 colon. Further, the growth with HCC-2998 colon is 46.4%; in the test on KM12 colon it was 45.4%.
On to `COc1cc(-c2nn(-c3ccc(Br)cc3)cc2C(=O)O)ccc1O`, for which the growth in the test with T-47D breast was 98.5%; with BT-549 breast, 98.8%; with MDA-MB-435 melanoma, 97%; in the test on SW-620 colon it was 105%; in the test on MCF7 breast, 81.5%; with HCT-116 colon, 97.9%. Also, the growth is 108% with HCC-2998 colon and 94.8% in the test with KM12 colon.
Turning to `CN(C)S(=O)(=O)c1ccc(S(=O)(=O)Nc2cccc(Cl)c2N2CCCCC2)cc1`, the growth with T-47D breast is 67.4%; with BT-549 breast, 88.4%; in the test with MDA-MB-435 melanoma, 92.3%; in the test with SW-620 colon, 97.1%; in the test on MCF7 breast, 84.1%; with HCT-116 colon, 61.6%. For the same molecule, the growth in the test on HCC-2998 colon and in the test on KM12 colon was 94.5% throughout.
Consider `O=C1c2cc3c(cc2-c2c1c1ccc(Cl)cc1c(=O)n2CCCN1CCOCC1)OCO3`, for which the growth is 28.6% in the test on T-47D breast; 59.6% in the test with BT-549 breast; 85.4% in the test with MDA-MB-435 melanoma; 57.2% with SW-620 colon; 18.5% in the test on MCF7 breast; 56.3% in the test on HCT-116 colon. Moreover, the growth with HCC-2998 colon is 74.4%; in the test with KM12 colon, 75.2%.
Turning to `COc1cc2c(cc1OC)C(Sc1ccc(SC)cc1)c1c(nc(N)c(C#N)c1N)O2` (configuration not stated), the growth in the test on T-47D breast is -47.1% (active); in the test on BT-549 breast it was -73.9% (active); in the test on MDA-MB-435 melanoma it was -90.8% (active); with SW-620 colon, -68.9% (active); in the test on MCF7 breast, -51.2% (active); in the test with HCT-116 colon it was -86.8% (active). The results for the growth in the test on HCC-2998 colon and in the test on KM12 colon were -84.9% (active) and -72% (active), respectively.
Regarding `CN(C)CCN1C(=O)c2cccc3c(N)ccc(c23)C1=O`, the growth in the test on T-47D breast was -2.59% (active); in the test on BT-549 breast, 89.9%; in the test on MDA-MB-435 melanoma, 39.6%; in the test with SW-620 colon it was 26.6%; in the test with MCF7 breast, -11.3% (active); with HCT-116 colon, 15.9%. Also, the growth is 48.1% with HCC-2998 colon and 28.1% in the test on KM12 colon.
Consider `COc1ccc(C2CC(c3ccc(Cl)cc3)=NN2/C=C2\SC(=S)N(NC(=O)Cc3ccccc3Nc3c(Cl)cccc3Cl)C2=O)cc1` (configuration not stated), for which the growth with T-47D breast is 49.5%; with BT-549 breast, 79%; in the test on MDA-MB-435 melanoma, 89.3%; in the test on SW-620 colon, 90%; in the test on MCF7 breast, 74.1%; in the test on HCT-116 colon, 56.3%. The growth was 90.4% in the test on HCC-2998 colon and 85.4% with KM12 colon.
On to `CCCCC(=O)OCC1OC(n2cnc3c(=S)nc[nH]c32)C(OC(=O)CCCC)C1OC(=O)CCCC` (configuration not stated), for which the growth was 36.1% with T-47D breast; 43.9% with BT-549 breast; 29.4% with MDA-MB-435 melanoma; 23.5% with SW-620 colon; 20.2% with MCF7 breast; 27.3% with HCT-116 colon. Moreover, the figures for the growth in the test on HCC-2998 colon and with KM12 colon were -0.586% (active) and 36.1%, respectively.
For the molecule `O=S(=O)(Nc1ccc(I)cc1F)c1ccc(-c2cnc(C3CC3)o2)cc1`, the growth with T-47D breast was 52%; in the test on BT-549 breast, 45.7%; in the test on MDA-MB-435 melanoma it was 2.11% (active); in the test with SW-620 colon it was 27.2%; with MCF7 breast it was 27.9%; in the test on HCT-116 colon, 40.8%. In addition, the growth was 76.9% in the test on HCC-2998 colon and 52.9% with KM12 colon.
